From ChEMBL document CHEMBL3988442, “University of Dundee, Small-Polar-MMV Screening Library” (2021)
For some assays here: Measured potencies and affinities stand elsewhere.

How the values were obtained:
Parameters in all cases: scale not given: direction of the effect not stated beside the values
[1] = biological target: Protein translocase subunit SecA (Escherichia coli (strain K12)) (UniProt P10408); experiment: Assay to Identify E. coli SecA ATPase Inhibitors; format: functional; conditions: 30 µM
Protein translocase subunit SecA (Escherichia coli (strain K12)), sequence (P10408 whole entry): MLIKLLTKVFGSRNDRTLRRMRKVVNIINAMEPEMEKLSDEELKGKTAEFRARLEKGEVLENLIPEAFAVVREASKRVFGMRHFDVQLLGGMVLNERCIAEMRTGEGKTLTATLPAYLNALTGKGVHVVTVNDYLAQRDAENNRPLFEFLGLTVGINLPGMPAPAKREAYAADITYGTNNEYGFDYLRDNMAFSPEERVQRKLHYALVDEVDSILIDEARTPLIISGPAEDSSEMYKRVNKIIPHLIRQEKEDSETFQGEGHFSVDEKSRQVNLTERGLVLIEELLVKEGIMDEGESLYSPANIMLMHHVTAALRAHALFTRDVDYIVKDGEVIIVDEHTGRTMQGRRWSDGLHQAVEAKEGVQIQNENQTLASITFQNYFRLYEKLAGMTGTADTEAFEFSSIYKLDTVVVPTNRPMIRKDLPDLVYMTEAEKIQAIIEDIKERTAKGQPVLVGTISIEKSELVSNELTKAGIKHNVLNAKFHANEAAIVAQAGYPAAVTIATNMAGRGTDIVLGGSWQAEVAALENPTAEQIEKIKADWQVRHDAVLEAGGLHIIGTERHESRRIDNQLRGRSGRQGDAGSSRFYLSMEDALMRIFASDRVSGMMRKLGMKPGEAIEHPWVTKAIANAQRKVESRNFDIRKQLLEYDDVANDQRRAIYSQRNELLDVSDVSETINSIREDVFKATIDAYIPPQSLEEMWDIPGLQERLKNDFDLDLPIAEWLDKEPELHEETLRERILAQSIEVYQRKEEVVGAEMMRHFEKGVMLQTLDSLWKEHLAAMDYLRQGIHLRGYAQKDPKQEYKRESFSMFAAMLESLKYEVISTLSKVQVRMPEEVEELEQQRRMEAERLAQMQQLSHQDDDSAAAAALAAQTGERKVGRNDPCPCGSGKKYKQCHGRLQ

[2] = biological target: T1, Ubiquitin-activating enzyme e1, putative (Leishmania donovani (strain BPK282A1)) (UniProt E9BSI1); experiment: Leishmania donovani Ubiquitin Activating Enzyme (LdE1); format: functional; conditions: 30 µM
T1 sequence (whole entry): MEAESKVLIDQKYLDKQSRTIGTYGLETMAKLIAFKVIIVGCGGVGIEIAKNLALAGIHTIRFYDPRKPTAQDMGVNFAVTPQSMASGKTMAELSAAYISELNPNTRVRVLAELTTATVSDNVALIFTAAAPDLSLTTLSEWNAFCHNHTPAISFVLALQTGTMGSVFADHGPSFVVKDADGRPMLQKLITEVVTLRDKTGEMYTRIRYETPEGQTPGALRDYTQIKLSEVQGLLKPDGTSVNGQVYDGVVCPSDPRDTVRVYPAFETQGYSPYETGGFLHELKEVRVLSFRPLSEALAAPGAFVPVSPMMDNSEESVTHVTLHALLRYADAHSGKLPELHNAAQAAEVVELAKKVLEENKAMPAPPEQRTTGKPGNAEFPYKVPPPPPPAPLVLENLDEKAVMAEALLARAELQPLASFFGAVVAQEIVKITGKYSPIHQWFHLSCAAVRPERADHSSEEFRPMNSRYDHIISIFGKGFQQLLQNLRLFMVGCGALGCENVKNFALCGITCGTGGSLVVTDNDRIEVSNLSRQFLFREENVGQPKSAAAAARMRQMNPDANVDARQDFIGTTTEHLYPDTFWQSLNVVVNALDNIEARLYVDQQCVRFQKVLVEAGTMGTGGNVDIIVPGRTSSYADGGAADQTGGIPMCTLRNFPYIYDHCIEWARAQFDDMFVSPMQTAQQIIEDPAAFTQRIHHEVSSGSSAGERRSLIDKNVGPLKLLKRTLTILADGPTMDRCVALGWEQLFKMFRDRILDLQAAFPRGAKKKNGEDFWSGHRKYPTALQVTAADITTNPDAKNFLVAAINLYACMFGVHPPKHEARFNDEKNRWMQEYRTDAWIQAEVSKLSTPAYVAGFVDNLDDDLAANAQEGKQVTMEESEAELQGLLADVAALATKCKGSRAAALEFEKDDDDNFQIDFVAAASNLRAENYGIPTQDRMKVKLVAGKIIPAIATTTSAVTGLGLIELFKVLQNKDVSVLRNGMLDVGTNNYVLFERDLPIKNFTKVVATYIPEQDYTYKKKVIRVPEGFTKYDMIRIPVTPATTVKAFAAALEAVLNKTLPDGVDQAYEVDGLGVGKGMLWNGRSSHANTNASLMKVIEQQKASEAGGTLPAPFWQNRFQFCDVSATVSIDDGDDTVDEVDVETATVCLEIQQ

[3] = biological target: AMP-activated protein kinase, AMPK (Homo sapiens) (UniProt P54646+O43741+P54619+Q9UGJ0+Q9Y478+Q13131+Q9UGI9); experiment: AMP-dependent Kinase enzyme assay. An in vitro enzyme assay that detects ADP turnover that is directly proportional to AMPK activity. This uses naive AMPK that is activated during the assay with MK-8722; format: functional; conditions: 30 µM
[4] = biological target: Sialic acid-binding Ig-like lectin 9 (Homo sapiens) (UniProt Q9Y336); experiment: Hs-Siglec9 ALPHAscreen SOP 20170721; conditions: 10 µM
Sialic acid-binding Ig-like lectin 9 (Homo sapiens), sequence (Q9Y336 whole entry): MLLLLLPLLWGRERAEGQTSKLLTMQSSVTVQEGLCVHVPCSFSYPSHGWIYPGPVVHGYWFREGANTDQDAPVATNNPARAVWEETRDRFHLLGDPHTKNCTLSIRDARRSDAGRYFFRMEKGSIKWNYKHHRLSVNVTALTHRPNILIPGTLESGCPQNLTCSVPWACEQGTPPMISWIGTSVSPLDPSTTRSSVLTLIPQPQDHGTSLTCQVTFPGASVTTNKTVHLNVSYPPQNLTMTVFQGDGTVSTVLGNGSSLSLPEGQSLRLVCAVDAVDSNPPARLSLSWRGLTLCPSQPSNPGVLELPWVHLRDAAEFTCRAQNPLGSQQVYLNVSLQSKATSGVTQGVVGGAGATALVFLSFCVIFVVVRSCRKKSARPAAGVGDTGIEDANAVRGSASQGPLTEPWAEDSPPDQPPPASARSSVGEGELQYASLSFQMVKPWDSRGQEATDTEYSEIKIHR

Trypanosoma cruzi = experiment: Trypanosoma cruzi phosphomannomutase and mannose-1-phosphate guanylyltransferase assay; format: functional; conditions: 10 µM
[5] = biological target: T2, Arginase-2, mitochondrial (Homo sapiens) (UniProt P78540); experiment: in vitro enzyme assay to detect the production of urea directly proportional to the activity of Arginase II; format: functional; conditions: 33.3 µM; further: in the data most compounds retested in dose-response had high values
T2 sequence (whole entry): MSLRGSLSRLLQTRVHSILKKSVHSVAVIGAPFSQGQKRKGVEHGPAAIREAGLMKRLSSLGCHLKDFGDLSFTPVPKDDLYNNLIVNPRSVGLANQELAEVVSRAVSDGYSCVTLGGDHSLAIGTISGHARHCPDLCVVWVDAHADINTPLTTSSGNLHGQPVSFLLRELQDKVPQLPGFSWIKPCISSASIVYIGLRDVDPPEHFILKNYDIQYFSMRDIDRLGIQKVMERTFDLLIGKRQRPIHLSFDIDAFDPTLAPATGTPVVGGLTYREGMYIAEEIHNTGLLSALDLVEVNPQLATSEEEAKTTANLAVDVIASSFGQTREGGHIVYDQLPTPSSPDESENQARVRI

[6] = biological target: T3, Proteasome subunit beta (Trypanosoma cruzi) (UniProt O96673); experiment: Trypanosoma cruzi proteasome chymotrypsin-like activity (TcProtChymo) assay.; further: in the data most compounds retested in dose-response had high values; format: functional; conditions: 9.37 µM
T3 sequence (whole entry): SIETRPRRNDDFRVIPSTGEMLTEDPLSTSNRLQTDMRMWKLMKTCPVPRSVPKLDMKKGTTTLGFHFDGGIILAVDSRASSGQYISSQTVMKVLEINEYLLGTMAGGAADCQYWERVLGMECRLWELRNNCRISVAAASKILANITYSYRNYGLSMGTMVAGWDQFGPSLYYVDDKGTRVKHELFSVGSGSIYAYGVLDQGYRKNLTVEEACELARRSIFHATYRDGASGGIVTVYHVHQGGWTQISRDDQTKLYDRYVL

Homo sapiens = organism: Homo sapiens; experiment: To identify inhibition of the IFN signalling (Jak-Stat) pathway via expression of an eGFP reporter gene under the control of an IFN-stimulated response element (ISRE) containing MxA promoter.; format: functional; conditions: 30 µM
[7] = biological target: T4, Tyrosyl-tRNA synthetase, putative (Trypanosoma cruzi (strain CL Brener)) (UniProt Q4DSP6); experiment: Trypanosoma cruzi tyrosyl tRNA synthetase (TcYRS) _High Tyrosine SOP; format: functional; conditions: 30 µM; further: in the data most compounds retested in dose-response had high values
T4 sequence (whole entry): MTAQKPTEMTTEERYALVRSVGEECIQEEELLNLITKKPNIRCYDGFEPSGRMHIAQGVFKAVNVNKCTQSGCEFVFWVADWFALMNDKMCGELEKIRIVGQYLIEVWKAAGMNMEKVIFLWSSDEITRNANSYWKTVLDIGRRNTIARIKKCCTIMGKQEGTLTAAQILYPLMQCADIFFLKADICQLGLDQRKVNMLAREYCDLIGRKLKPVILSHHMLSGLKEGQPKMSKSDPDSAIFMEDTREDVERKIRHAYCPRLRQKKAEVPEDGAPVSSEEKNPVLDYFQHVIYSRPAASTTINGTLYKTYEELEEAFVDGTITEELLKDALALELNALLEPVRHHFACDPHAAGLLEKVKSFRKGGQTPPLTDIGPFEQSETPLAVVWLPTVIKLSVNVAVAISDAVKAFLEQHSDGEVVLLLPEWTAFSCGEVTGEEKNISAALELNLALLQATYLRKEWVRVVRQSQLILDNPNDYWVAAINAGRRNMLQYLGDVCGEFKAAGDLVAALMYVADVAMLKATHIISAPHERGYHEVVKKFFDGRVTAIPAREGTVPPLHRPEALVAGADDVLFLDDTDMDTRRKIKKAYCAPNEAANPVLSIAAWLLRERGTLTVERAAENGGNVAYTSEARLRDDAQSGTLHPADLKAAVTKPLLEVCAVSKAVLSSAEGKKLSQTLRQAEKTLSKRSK

[8] = biological target: T4, Tyrosyl-tRNA synthetase, putative (Trypanosoma cruzi (strain CL Brener)); experiment: Trypanosoma cruzi tyrosyl tRNA synthetase (TcYRS) SOP; format: functional; conditions: 30 µM
[9] = biological target: Chromo domain-containing protein 1 (Saccharomyces cerevisiae (strain ATCC 204508 / S288c) (Baker's yeast)) (UniProt P32657); experiment: ScCHD-1 Enzyme Inhibition Assay; format: functional; conditions: 30 µM; further: in the data most compounds retested in dose-response had high values
Chromo domain-containing protein 1 (Saccharomyces cerevisiae (strain ATCC 204508 / S288c) (Baker's yeast)), sequence (P32657 whole entry, the tested form may be a part): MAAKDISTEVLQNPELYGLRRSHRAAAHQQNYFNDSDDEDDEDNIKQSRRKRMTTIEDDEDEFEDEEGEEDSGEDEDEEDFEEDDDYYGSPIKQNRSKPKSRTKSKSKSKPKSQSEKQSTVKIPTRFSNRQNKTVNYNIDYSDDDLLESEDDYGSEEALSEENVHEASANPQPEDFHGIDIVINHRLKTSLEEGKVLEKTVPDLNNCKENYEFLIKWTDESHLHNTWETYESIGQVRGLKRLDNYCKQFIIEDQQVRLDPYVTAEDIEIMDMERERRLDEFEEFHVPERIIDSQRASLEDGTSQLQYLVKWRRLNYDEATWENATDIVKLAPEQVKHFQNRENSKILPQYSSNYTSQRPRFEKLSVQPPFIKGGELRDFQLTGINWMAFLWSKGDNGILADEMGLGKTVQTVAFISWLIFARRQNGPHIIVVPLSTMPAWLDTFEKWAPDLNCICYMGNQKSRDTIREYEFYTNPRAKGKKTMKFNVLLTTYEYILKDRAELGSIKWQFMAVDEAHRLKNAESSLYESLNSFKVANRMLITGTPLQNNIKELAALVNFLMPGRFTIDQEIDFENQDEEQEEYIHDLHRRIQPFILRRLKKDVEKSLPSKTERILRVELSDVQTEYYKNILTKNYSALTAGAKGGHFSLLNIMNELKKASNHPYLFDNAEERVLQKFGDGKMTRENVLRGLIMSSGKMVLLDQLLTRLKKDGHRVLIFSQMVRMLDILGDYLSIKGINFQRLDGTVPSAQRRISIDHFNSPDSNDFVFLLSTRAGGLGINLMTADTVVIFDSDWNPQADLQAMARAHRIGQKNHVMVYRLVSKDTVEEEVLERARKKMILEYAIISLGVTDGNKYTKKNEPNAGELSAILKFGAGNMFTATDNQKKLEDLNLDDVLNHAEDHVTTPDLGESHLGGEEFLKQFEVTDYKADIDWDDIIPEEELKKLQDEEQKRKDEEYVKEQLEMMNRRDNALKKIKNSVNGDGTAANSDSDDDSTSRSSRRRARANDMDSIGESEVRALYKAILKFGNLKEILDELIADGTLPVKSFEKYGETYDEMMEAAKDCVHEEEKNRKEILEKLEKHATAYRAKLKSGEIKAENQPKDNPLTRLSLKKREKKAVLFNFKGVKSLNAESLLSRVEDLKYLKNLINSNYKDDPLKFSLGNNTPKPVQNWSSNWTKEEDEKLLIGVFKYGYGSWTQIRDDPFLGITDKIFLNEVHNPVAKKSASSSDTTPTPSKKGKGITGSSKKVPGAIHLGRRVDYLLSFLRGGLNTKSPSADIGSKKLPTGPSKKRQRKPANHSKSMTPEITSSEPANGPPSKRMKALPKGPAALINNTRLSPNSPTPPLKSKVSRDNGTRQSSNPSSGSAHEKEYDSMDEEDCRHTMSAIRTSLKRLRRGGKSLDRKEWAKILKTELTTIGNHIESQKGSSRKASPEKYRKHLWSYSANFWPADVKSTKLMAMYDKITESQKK

Row | SMILES | Percent Effect [1] | Percent Effect [2] | Percent Effect [3] | Percent Effect [4] | Percent Effect (Trypanosoma cruzi) | Percent Effect [5] | Percent Effect [6] | Percent Effect (Homo sapiens) | Percent Effect [7] | Percent Effect [8] | Percent Effect [9]
1 | Cc1cnn(CC2CCCCN2C(=O)CN(C)C2CC2)c1 (configuration not stated) | 0.161% | 26.6% | -0.801% | -3.2% | -0.103% | -1.94% | 16.8% | -1.15% | 6.25% | 15.2% | -24%
2 | Cc1nc(Nc2ncccn2)cc(C2CCCN2CC(C)C)n1 (configuration not stated) | -6.07% | 5.33% | 4.6% | -0.413% | -1.38% | -2.56% | -1.5% | 0.824% | 2.13% | 6.41% | -1.78%
3 | O=C(c1ccc(Cl)cc1)N1CCCn2nnc(Cn3cccn3)c2C1 | -2.51% | 16.2% | 3.45% | 15.3% | 4.2% | 8.19% | 16.6% | 8.78% | 5.38% | 16.1% | -7.62%
4 | CN(Cc1ncc(-c2ccccc2)o1)CC1CCCN1c1cccnn1 (configuration not stated) | -0.973% | -26% | 3.71% | 2.54% | 7.74% | -1.9% | 1.54% | -9.54% | 2.86% | 9.41% | -9.3%
5 | Cc1n[nH]c(C)c1C1CCCN1C(=O)CNC(=O)C(C)(C)C (configuration not stated) | -0.905% | 8.22% | 0.299% | 14% | 2.74% | 20.9% | 11.5% | -2.46% | 0% | 5% | -4.49%
6 | CN(C)C(=O)COC[C@]12COC[C@H]1CN(CC1CCC1)C2 | 1.38% | 2.7% | -10.5% | 19.2% | 4.79% | 6.7% | 7.12% | 8.3% | 2.15% | 3.7% | -9.34%
7 | CCCn1ncc(CN2C[C@@H]3CCCN3C[C@@H]2CCSC)c1C | 0.712% | 9.46% | 3.26% | -4.09% | -5.93% | -3.02% | 19.5% | 8.73% | 3.23% | 6.49% | -15%
8 | Cc1ccc2c(c1)C1(CCNCC1)CN2C(=O)CN(C)C | -3.67% | 10.8% | 5.31% | -2.86% | -7.14% | 1.59% | 15.7% | 14.1% | 5.41% | 12.8% | -2.47%
9 | Cc1ccc(CC(=O)N2CSCC2C(=O)N(C)Cc2ccco2)o1 (configuration not stated) | -2.18% | 2.63% | 17.7% | -8.06% | -2.89% | 3.24% | 7.02% | -5.97% | 3.45% | 1.24% | -0.996%
10 | O=C(c1cccs1)N1CCC(O)(CN2CCc3ccccc3C2)C1 (configuration not stated) | -1.45% | 4.05% | 0.49% | 2.19% | -4.74% | 5.34% | 11.7% | 7.61% | 2.15% | 3.9% | -12.6%
11 | CCC(C)NC(=O)Nc1ccc(CN2CCOC2=O)cc1 (configuration not stated) | -5.29% | -6.94% | -16.3% | -0.797% | -5.15% | 0% | 12.1% | 21% | -2.1% | -5.13% | -1.28%
12 | CC(CNC(=O)c1ccc(F)cc1Cl)N1CCCC1 (configuration not stated) | -1.76% | 9.72% | 4.21% | -4.19% | -2.82% | 6.18% | 20.4% | -9.11% | 3.16% | 5.13% | -0.608%
13 | CCOc1cccc(C(=O)N2CCN(c3nccc(OC)n3)CC2)c1 | -7.2% | 5.26% | 10.4% | -5.48% | -7% | 1.8% | 6.51% | 16.4% | -1.48% | 1.24% | -2.73%
14 | Cc1nn2c(N3CCC(O)CC3)cc(-c3ccccc3)nc2c1C | -3.77% | 5.48% | -0.844% | 1.98% | -3.57% | -3.99% | 11% | 16% | 5.21% | 13.6% | -5.15%
15 | Cc1ccc(C(=O)N2CCn3cc(CN(C)Cc4ccco4)nc3C2)o1 | 2.2% | 0% | 3.27% | 0.0829% | -4.24% | 3.23% | 3.13% | 0.489% | 1.06% | 3.85% | 105%
16 | Cc1nc(CN2CCN(C(=O)c3sccc3C3CC3)CC2)cs1 | -2.84% | 0% | 8.03% | 9.39% | -0.49% | 3.16% | 3.48% | -10.3% | -2.86% | -2.35% | -13.7%
17 | C[C@@H]1CN(C(=O)NC2CC2)C[C@]12CCN(c1ccsc1)C2=O | -4.11% | 5.33% | 8.07% | 0.822% | -4.13% | 2.1% | 2.56% | 8.5% | 4.25% | 11.5% | -3.74%
18 | O=C(c1ccccn1)N1CCCC(c2nccn2CC2CCC2)C1 (configuration not stated) | -7.93% | 0% | -15.1% | 2.39% | -2.35% | -2.27% | 3.37% | 7.95% | 0% | 0% | -2.91%
19 | Cc1ccccc1CN1CCC2(COCc3cnc(N(C)C)nc32)C1 (configuration not stated) | -1.75% | 2.74% | -2.35% | 15.2% | 8.73% | -2% | 8.65% | 19.6% | 9.38% | 13.6% | -2.3%
20 | Cc1ccccc1S(=O)(=O)NC(=O)CSc1ccc2c(c1)OCCO2 | -0.381% | 1.39% | -0.933% | -9.91% | -3.21% | 0% | 10% | 1.45% | -11.6% | -7.69% | 0.792%
21 | COc1cc(CN2CC[C@@]3(CCCO3)[C@@H](O)C2)ccc1F | -3.6% | 14.9% | 6.46% | -2.68% | 2.96% | 0.696% | 3.74% | -18.1% | 6.45% | 16.9% | -12.2%
22 | O=C(NC1(c2cccc(F)c2)CCOCC1)c1cc[nH]n1 | -4.6% | 5.2% | 0.0633% | 4.75% | 0.885% | -23.4% | 5.32% | 4.47% | 2.15% | 3.7% | -1.53%
